According to ChEMBL document CHEMBL3988442, “University of Dundee, Small-Polar-MMV Screening Library” (2021):

Biological target: T1, Tyrosyl-tRNA synthetase, putative (Trypanosoma cruzi (strain CL Brener)) (UniProt Q4DSP6)
T1 sequence (whole entry): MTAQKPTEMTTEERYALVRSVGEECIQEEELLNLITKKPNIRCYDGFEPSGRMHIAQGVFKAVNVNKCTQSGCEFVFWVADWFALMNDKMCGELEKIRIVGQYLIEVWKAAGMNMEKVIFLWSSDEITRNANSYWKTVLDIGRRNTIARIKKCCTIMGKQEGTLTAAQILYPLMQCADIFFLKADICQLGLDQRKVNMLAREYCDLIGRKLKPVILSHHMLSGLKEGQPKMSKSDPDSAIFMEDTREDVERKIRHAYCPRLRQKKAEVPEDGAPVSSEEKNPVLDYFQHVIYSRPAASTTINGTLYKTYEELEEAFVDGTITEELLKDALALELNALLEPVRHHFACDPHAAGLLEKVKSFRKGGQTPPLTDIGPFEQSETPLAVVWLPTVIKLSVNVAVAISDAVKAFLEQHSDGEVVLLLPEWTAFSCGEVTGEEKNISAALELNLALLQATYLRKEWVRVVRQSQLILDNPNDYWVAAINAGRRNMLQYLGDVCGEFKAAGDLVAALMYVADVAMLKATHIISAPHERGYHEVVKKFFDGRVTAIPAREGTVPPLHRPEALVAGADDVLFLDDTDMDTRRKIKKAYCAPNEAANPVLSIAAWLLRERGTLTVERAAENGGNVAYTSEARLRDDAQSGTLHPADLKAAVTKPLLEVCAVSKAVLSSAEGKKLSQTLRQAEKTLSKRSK
Assay: Trypanosoma cruzi tyrosyl tRNA synthetase (TcYRS) _High Tyrosine SOP
Format: functional
Parameters: scale not given: in the data most compounds retested in dose-response had high values
Conditions: 30 µM

SMILES	Percent Effect [%]
CCn1cnnc1CNC(=O)N1CCC(Cc2cccnc2)CC1	-1.91
Cc1nc(CN2CCCC(NCc3c(C)nc4sccn34)C2)no1 (centres undefined)	10.7
Cn1nc2c(cc1=O)CN(CCc1nc3ccccc3c(=O)[nH]1)CC2	-1.07
COc1ccc(CNC(=O)NCc2c(C)cc(C)[nH]c2=O)cc1	3.45
CN(C)C(=O)NC1COC2(CCN(Cc3nccn3C)CC2)C1 (centres undefined)	5.29
O=C(CN1CCC(C(=O)c2cc(F)ccc2F)CC1)NC1CCCC1	1.06
CCN1C[C@H]2CCN(C(=O)NC3CCCC3)CC[C@H]2S1(=O)=O	1.06
CCC1=N[C@@]2(CC[C@@H]3CN(Cc4ccccc4F)C[C@@H]32)C(=O)N1CC	12.9
CN1CCC(Oc2ccc(NC(=O)c3ccccc3Br)cc2)CC1	1.07
Cc1cc(C(=O)NCC2COCc3c(C)nnn3C2)no1 (centres undefined)	2.15
Cc1cnc(CNC(=O)NCc2cccnc2N(C)C)s1	0
CCCNC(=O)N1CCN(Cc2cc(C)no2)CC1	8.37
COc1cccc2c1ccn2CCC(=O)N1CCCC(C(=O)O)C1 (centres undefined)	-3.19
Cc1csc(CNC(=O)NCC(O)c2cccc(Cl)c2)n1 (centres undefined)	3.7
Cc1noc(Cl)c1CCC(=O)N1CCN(c2ncccn2)CC1	5.42
Cc1ccccc1-c1cncc(C2CCN(C)CC2)n1	5.38
Cc1ccc(CN2CCOC3(CCCN(C(=O)c4ccco4)C3)C2)s1 (centres undefined)	6.45
CS(=O)(=O)NCc1nnc2n1CCN(CC1CC1)C2	5.41
Cc1ccc(=O)n(CC2(O)CCN(Cc3cnc(C)nc3)CC2)n1	-1.07
CN(C)S(=O)(=O)N1CCCC1CC(=O)c1cccs1 (centres undefined)	-2.65

SMILES	Percent Effect [%]
COc1cc(CNC2CCc3nc(C(C)C)nn3C2)cc2c1OCO2 (centres undefined)	1.48
CCOCC1CN(Cc2ccoc2)Cc2nn(CC3CC3)cc21 (centres undefined)	-7.92
O=C(c1cc(COc2ccc3c(c2)OCO3)[nH]n1)N1CCCC1	3.12
CCCS(=O)(=O)N1CCC(NC(=O)c2cc(C)c(CC)s2)CC1	6.01
CCOC(=O)C1CCN(C(=O)Cn2ccc3cc(Br)ccc32)CC1	1.06
CCOc1cc(C)ccc1NC(=O)N(C)Cc1cnn(C)c1	6.4
COc1ccc(C(=O)N2CCC(Nc3ccc(C)nn3)CC2)c(F)c1	7.29
CC(C)CCc1noc(CN2CCCN(C(=O)c3ccco3)CC2)n1	3.12
Cc1noc2nc(C3CCN(Cc4ccncc4)CC3)cc(C(F)F)c12	2.15
COCC1CN(Cc2ccc(C)o2)Cc2cn(C)nc21 (centres undefined)	10.4
Cc1cnn(CCNCc2ccccc2Oc2cccnc2)c1	8.33
CN(CCCC#N)C1CCCN(Cc2noc(C3CC3)n2)C1 (centres undefined)	4.21
Cc1cc(C)nc(CCNC(=O)[C@H]2CNC[C@@H](C(=O)N3CCCC3)C2)n1	2.08
CCOc1cc(C)nc(N2CCN(C(=O)CC)CC2)n1	6.93
Cn1ccc(C(=O)N2CCCC(Cc3cccc4ncccc34)C2)n1 (centres undefined)	3.23
CCn1ccnc1CN1CCN(CCOc2ccccc2OC)CC1	0.49
O=S(=O)(N(Cc1ccccn1)C1CC1)N1CCCC1c1ccco1 (centres undefined)	3.96
Cn1ncc2c(=O)[nH]c(CN3CCCC3Cc3ccccc3)nc21 (centres undefined)	8.37
CC1CN(CC(=O)Nc2cccnc2)CCN1c1nccs1 (centres undefined)	1.98
